The values below come from PubChem BioAssay AID588689 (Southern Research Specialized Biocontainment Screening …, 2011).

Out of some 340,000 compounds screened, about 1,000 (0.29%) were called active. Rule as the data show it: inconclusive = inhibition above about 29% without an active follow-up result; inactive = below that. The list is a sample of the results. Entries with a potency or affinity are not part of this list.

Usually inhibition stands for the drop in the measured response relative to a control, in per cent.

The assay addresses Genome polyprotein (Dengue virus type 2 (strain 16681-PDK53)) (UniProt P29991). Description: Dengue-2 NS5 methyltransferase inhibitors, primary screen, biochemical, confirmation dose response (AID 588689). The settings on record: Dengue-2 NS5 methyltransferase capping enzyme assay, at 25 µM, stronger effect = higher value.
Setting [1] is: measured here: pilot screen replicate inhibition.

With `O=C(/C=C/c1cccc([N+](=O)[O-])c1)OCC(=O)N1CCN(C(=O)c2ccco2)CC1`, the inhibition was 0.39% (inactive).
The same measure, in the same setting: for `COc1cccc(NC(=O)C2CCCN2C(=O)Nc2ccccc2F)c1` (stereo not drawn) the value was -4.94% (inactive); for `Oc1ccc2ccccc2c1CN1CCN(C/C=C/c2ccccc2)CC1`, -14.3% (inactive).
With `O=C(O)c1ccc(N2C(=O)/C(=C/C=C/c3ccccc3)SC2=S)cc1`, the inhibition was 16% (inactive).
In the case of `CC(/C=C1\SC(=S)N(CCCC(=O)Nc2ccc(C(=O)O)cc2)C1=O)=C\c1ccccc1`, the inhibition is 11.7% (inactive).
For `COc1ccc(NC(=O)CN(C)C(=O)c2cccc(S(=O)(=O)N3CCN(C)CC3)c2)cc1`, the inhibition is -5.07% (inactive).
Same read-out and setting: for `CCOC(=O)c1c(NC(=O)C2C3CCC(O3)C2C(=O)O)sc2c1CCC(CC)C2` (stereo not drawn) the value was 4.42% (inactive); for `CCOC(=O)c1c(NC(=O)C2C3C=CC(C3)C2C(=O)O)sc2c1CCC(C)C2` (stereo not drawn), -2.91% (inactive); for `CCOC(=O)c1c(NC(=O)C2C3C=CC(C3)C2C(=O)O)sc2c1CC(C)CC2` (stereo not drawn), 7.29% (inactive).
Still for that read-out and setting: the same measure for `CCOC(=O)c1c(NC(=O)C2C3C=CC(C3)C2C(=O)O)sc2c1CCCC2` (stereo not drawn): 4.37% (inactive).
For the molecule `COc1cc2c(cc1OC)C(C(N)=O)NCC2` (stereo not drawn), the inhibition was 0.81% (inactive).
In the case of `O=C(CN1CCN(c2ccccc2F)CC1)c1ccc(O)c(O)c1`, the inhibition was 6.62% (inactive).
`CNS(=O)(=O)c1cccc(C(=O)OCC(=O)Nc2ccc(OC)cc2[N+](=O)[O-])c1`: the inhibition is 6.24% (inactive).
Turning to `CCCCC(=O)Nc1cc(Cl)ccc1C(=O)O`, the inhibition was 1.56% (inactive).
As for `CCC(=O)Nc1cc(Cl)ccc1C(=O)O`, the inhibition was -5.46% (inactive).
The same measure, in the same setting: the same measure for `COc1ccc(NC(=O)Cc2ccc(Cl)cc2Cl)cn1`: -4.71% (inactive); for `COc1ccc(Nc2ccc(Cl)cc2)c(C(=O)O)c1`: 9.44% (inactive); for `CC(C)(C)c1ccc(S(=O)(=O)N2CCN(c3ncccn3)CC2)cc1`: -5.15% (inactive).
Regarding `O=C(OCCCOC(=O)c1cc[n+]([O-])cc1)c1cc[n+]([O-])cc1`, the inhibition was -7.73% (inactive).
Turning to `CN(C)/C=C1\C(=O)N(c2ccc(Oc3ccccc3)cc2)CS1=O` (stereo not drawn), the inhibition was -8.86% (inactive). For the same molecule, under setting [1], the inhibition came to 4.42%.
With `C=CCN1C(=O)C(Cc2ccc(F)cc2)S/C1=N/N=C/c1cccs1` (stereo not drawn), the inhibition is -3.47% (inactive).
Regarding `Cc1cccc(C(=O)Nc2sc3c(c2C(=O)O)CCCC3)c1`, the inhibition is 2.61% (inactive).
As to `O=C(Nc1sc2c(c1C(=O)O)CCC2)c1cccc(Cl)c1`, the inhibition was 15.2% (inactive).
As to `CC(=O)c1cccc(NC(=O)C23CC4CC(C2)CC(n2cncn2)(C4)C3)c1`, the inhibition is -0.64% (inactive).
Take `NCCCC[C@@H](C(=O)NCCCCCCCCCCC(=O)N1CCNCC1)n1cc(CCCC(=O)O)nn1`: the inhibition is -0.8% (inactive).
On the same count and under the same terms, for `Cc1cc2ccccc2n2c(SCC(=O)N3CCOCC3)nnc12` the value was -8.09% (inactive).
As to `COc1ccc(CNC(=O)C(C)OC(=O)CCN2C(=O)C3CC=CCC3C2=O)cc1` (stereo not drawn), the inhibition was 2.89% (inactive).
With `CC1Cc2ccccc2N1C(=O)CSc1ncccn1` (stereo not drawn), the inhibition is -4.43% (inactive).
In the case of `C=CCOc1ccc(/C=C\c2nc(O)c([N+](=O)[O-])c(=O)[nH]2)cc1OC`, the inhibition is 0.57% (inactive).
Consider `COc1cc(Br)cc(/C=C/c2ccc3cccc(O)c3n2)c1OC`, for which the inhibition is 13.2% (inactive).
Turning to `COc1ccc2cc(/C=N/NC(=O)CSCc3ccc([N+](=O)[O-])cc3)c(Cl)nc2c1`, the inhibition is 4.46% (inactive).
For the molecule `Cc1ccc(SCc2[nH]nc3c2C2(C(=O)Nc4ccc(F)cc42)C(C#N)=C(N)O3)cc1` (stereo not drawn), the inhibition is 2.51% (inactive). Besides, under setting [1], the inhibition was found to be 3.94%.
As for `CCSc1nnc2c(n1)OC(C)(C)Nc1ccccc1-2`, the inhibition is -5.52% (inactive).
With `CSc1nnc2c(n1)OC1(Nc3ccccc3-2)C(=O)Nc2ccccc21` (stereo not drawn), the inhibition is 3.9% (inactive).
On to `c1ccc(CSc2nnc3c(n2)OC(c2ccco2)Nc2ccccc2-3)cc1` (stereo not drawn), for which the inhibition is -0.8% (inactive).
As for `O=C(CSc1nnc(Cc2ccccc2)n1-c1ccc(Cl)cc1)N1CCOCC1`, the inhibition was -3.47% (inactive).
On the same count and under the same terms, the same measure for `N=C1C(c2ccccc2)=C(O)C2CCc3ccccc3N12` (stereo not drawn): -2.07% (inactive).
In the case of `CC(=O)N1CCN(c2ccc([N+](=O)[O-])cc2C#N)CC1`, the inhibition was -1.43% (inactive).
Turning to `O=C1NC(=O)N(Cc2ccccc2)C1=O`, the inhibition was 0% (inactive).
On to `O=C1N/C(=C/c2cccn2-c2ccc(F)cc2)C(=O)N1Cc1ccccc1`, for which the inhibition was -0.68% (inactive).
Take `O=C(CN1CCN(c2ccc(F)cc2)CC1)c1ccc2c(c1)OCO2`: the inhibition is -2.07% (inactive).
With `CC(=O)OC1C([N+]2(C)CCCCC2)C[C@H]2C3CC[C@H]4C[C@H](OC(C)=O)C([N+]5(C)CCCCC5)CC4(C)[C@H]3CCC12C` (stereo partly drawn), the inhibition was -1.47% (inactive).
On to `Cn1c(SCc2ccccc2)nccc1=O`, for which the inhibition was 1.94% (inactive).
As to `O=C1C(SCCO)=C(SCCO)C(=O)c2ccccc21`, the inhibition was -3.66% (inactive).
Turning to `COc1ccc(Nc2ncnc3sc(-c4ccccc4)cc23)cc1`, the inhibition is -5.46% (inactive).
On to `Cc1ccc(S(=O)(=O)NN2C(=O)/C(=C/c3ccccn3)SC2=S)cc1`, for which the inhibition is 14% (inactive).
The same measure, in the same setting: the same measure for `CCN1C(=O)/C(=C/c2cccs2)S/C1=N\S(=O)(=O)c1ccc(C)cc1`: -2.56% (inactive); for `O=C(NN1C(=O)/C(=C/c2cccs2)SC1=S)c1ccccc1`: -1.93% (inactive).
On the same count and under the same terms, for `O=C(NN1C(=O)/C(=C/c2cccs2)SC1=S)c1ccncc1` the value was -4.6% (inactive); for `Cc1cc(C)cc(OCC(=O)N/N=C/c2ccccn2)c1`, 6.27% (inactive).
Turning to `COc1cc2c(cc1OC)C(c1cccs1)N(C(=S)NC(C)C)CC2` (stereo not drawn), the inhibition was -5.35% (inactive).
Consider `Cc1ccc(-c2nnn(CC(=O)N(Cc3ccccc3)C(C(=O)NC(C)(C)C)c3ccncc3)n2)o1` (stereo not drawn), for which the inhibition was -0.68% (inactive).
Same read-out and setting: the same measure for `Cc1cccc(C)c1OCC(O)Cn1c2ccccc2c2ccccc21` (stereo not drawn): -10.5% (inactive); for `CCCc1c(C)c2ccccc2[nH]c1=O`: -1.65% (inactive); for `Cc1ccc(C(=O)O)cc1NS(=O)(=O)c1ccc2c(c1)oc(=O)n2C`: -6.53% (inactive).
Consider `Cc1cc(C)cc(N2C(=O)C=CC2=O)c1`, for which the inhibition is -24.7% (inactive).
On to `O=C(O)c1cccc(N2C(=O)c3ccc4c5c(ccc(c35)C2=O)C(=O)N(c2cccc(C(=O)O)c2)C4=O)c1`, for which the inhibition is 16.5% (inactive).
The same measure, in the same setting: for `O=C(O)c1cc(C(=O)O)cc(N2C(=O)CSC2=S)c1` the value was -4.42% (inactive); for `O=C(O)c1cccc(N2C(=O)C3CC=CCC3C2=O)c1` (stereo not drawn), -1.37% (inactive).
Turning to `N/C(=N\OC(=O)Oc1ccccc1)c1ccc(Cl)cc1`, the inhibition is 2.93% (inactive).
With `COc1ccc(CNC(=O)c2cc(=O)c3cc(C)cc(C)c3o2)cc1`, the inhibition is -5.29% (inactive).
As to `O=[N+]([O-])c1ccc(SCc2c(F)cccc2Cl)nc1`, the inhibition is -6.18% (inactive).
As to `O=C(O)/C=C/C(=O)Nc1ccc(-c2ccccc2)cc1`, the inhibition was -12.6% (inactive).
Take `O=C(O)/C=C/C(=O)Nc1ccc(C(=O)c2ccccc2)cc1`: the inhibition was -4.59% (inactive).
`CC(C)CN(C(=O)CCCSc1nc2ccccc2[nH]1)c1c(N)n(Cc2ccccc2)c(=O)[nH]c1=O`: the inhibition is 2.91% (inactive).
Take `CC1(C)Cc2c(sc3[nH]c(=S)[nH]c(=O)c23)CO1`: the inhibition is -1.64% (inactive).
Consider `CCC1(C)Cc2c(sc3[nH]c(=S)[nH]c(=S)c23)CO1` (stereo not drawn), for which the inhibition is -4.57% (inactive).
On to `O=S(=O)(/N=C(\Nc1ccc(F)cc1)C(F)(F)F)c1ccccc1`, for which the inhibition was 3.78% (inactive).
With `COc1ccc(C(=O)C(C)Oc2cccc(NC(=O)c3cccc([N+](=O)[O-])c3)c2)cc1` (stereo not drawn), the inhibition was 3.25% (inactive).
On to `NS(=O)(=O)c1ccc(N=Nc2ccc(O)c3ncccc23)cc1`, for which the inhibition was 13.7% (inactive).
Regarding `Cc1ccccc1N=Nc1ccc(O)c2ncccc12`, the inhibition was -2.17% (inactive).
Still for that read-out and setting: for `CCN(CC)c1nc2ccccc2n(Cc2cccc(OC)c2)c1=O` the value was -2.37% (inactive); for `Cc1ccc(S(=O)(=O)N2CCC[C@H]2C(=O)OCC(=O)c2ccc3c(c2)NC(=O)CO3)cc1`, -4.71% (inactive).
Turning to `O=C(COc1ccccc1[N+](=O)[O-])Nc1cc(Cl)ccc1C(=O)O`, the inhibition is 0% (inactive).
Still for that read-out and setting: the same measure for `O=C(Cc1cccc2ccccc12)Nc1cc(Cl)ccc1C(=O)O`: -1.36% (inactive); for `CC(=O)Nc1ccccc1NC(=O)COc1cccc2ccccc12`: -2.63% (inactive); for `O=C(COc1ccccc1C(=O)O)Nc1cccc2ccccc12`: 1.47% (inactive).
Turning to `COc1cc(C(C(=O)NC2CCCC2)N(CCO)C(=O)Cn2nnc(-c3ccc(C)o3)n2)ccc1O` (stereo not drawn), the inhibition was 0.83% (inactive).
Consider `COc1ccc(CCNC(=O)CN(c2cc(OC)ccc2OC)S(=O)(=O)c2ccccc2)cc1`, for which the inhibition is -15.3% (inactive).
Consider `N#CC1(c2ccccc2)CCC(=NNS(=O)(=O)c2ccccc2)CC1` (stereo not drawn), for which the inhibition was -6.67% (inactive).
For the molecule `CCn1c(SCC(=O)NC2CCCCC2)nnc1-c1cccs1`, the inhibition is -2.08% (inactive).
Consider `Cc1[nH]n(-c2ccccc2)c(=O)c1-c1ccc(Cl)cc1`, for which the inhibition was -1.62% (inactive).
Take `CCCc1[nH][nH]c(=O)c1C(c1ccc(Br)cc1)C(C#N)C#N` (stereo not drawn): the inhibition was -1.4% (inactive).
In the case of `Cc1[nH]n(-c2ccccc2)c(=O)c1C(C[N+](=O)[O-])c1ccc(Cl)cc1` (stereo not drawn), the inhibition was 4.51% (inactive).
Take `CCCc1[nH][nH]c(=O)c1C(c1ccc(Cl)cc1)C(C#N)C#N` (stereo not drawn): the inhibition is -8.33% (inactive).
`Cc1[nH]n(-c2ccccc2)c(=O)c1C(C[N+](=O)[O-])c1ccc(Br)cc1` (stereo not drawn): the inhibition is 12.4% (inactive).
For the molecule `COc1ccc(C(c2c(C)[nH]n(C(N)=S)c2=O)C(C#N)C#N)cc1` (stereo not drawn), the inhibition is 28% (inactive).
With `Cc1[nH]oc(=O)c1N=Nc1ccc2[nH]c(=O)[nH]c2c1`, the inhibition is -0.78% (inactive).
`Cc1c(NC(=O)Nc2cccc(Cl)c2Cl)c(=O)n(-c2ccccc2)n1C`: the inhibition is 3.9% (inactive).
Consider `C/C(N)=C(/C#N)C(=O)COC(=O)[C@@H](NC(=O)c1ccccc1Cl)C(C)C`, for which the inhibition was -7.12% (inactive).
As for `CCCCc1nnc(SCC(=O)Nc2nccs2)n1CC`, the inhibition was -0.32% (inactive).
